# HP1b binding inh = blocks HP1-beta chromodomain binding to methylated histone tails; AlphaScreen HP1-beta / biotin-H3K9me3 peptide binding; P83916; Potency, µM (highest dose often 114 µM), for inactives: at the highest dose activity change, negative = inhibition, most hits filed as inhibitors; hit rate 0.56% among 390,000; also: potency is read from the fitted curve at half-maximal effect; nearly all actives have a fitted effect of over 70% in size
#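 HP1-beta protein (50 nM final) preincubated 30 min at room temperature with biotinylated H3(1-18)K9me3 peptide (50 nM) in PBS pH 7.4, 0.01% Tween-20, then compound added for 30 min. AlphaScreen streptavidin donor/nickel chelate acceptor beads (10 ug/mL final), 30 min dark, luminescence read.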
# BAZ2B block = inhibitors of human BAZ2B bromodomain; Q9UIF8; AlphaScreen BAZ2B-H3K14Ac peptide displacement; Potency, µM (doses to about 114 µM), without a hit: at the highest dose activity change, negative = inhibition, most hits filed as inhibitors; hit rate 4.4% among 360,000; also: potency is read from the fitted curve at half-maximal effect; % is scaled to controls: 0 for no effect and ±100 for the full control effect; nearly all actives have a fitted effect of over 60% in size
#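 BAZ2B 50 nM plus b-H3(5-23)K14Ac 50 nM, PBS pH 7.4/0.01% Tween-20, 30 min RT; compound added (max 110 uM), 30 min RT; streptavidin donor/Ni-chelate acceptor beads 10 ug/mL final, 20 min dark; AlphaScreen read.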
# KAT2A inh = inhibitors of human GCN5L2 histone acetyltransferase | GCN5L2 HAT assay, ThioGlo1 CoA-SH fluorescence | Potency, µM (doses to about 58.9 µM), for the others: at the top dose activity change, negative = inhibition, hits mostly inhibitors | hit rate 0.21% among 390,000; also: potency is read from the fitted curve at half-maximal effect; % is scaled to controls: 0 for no effect and ±100 for the full control effect
#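 Free CoA generated was detected with ThioGlo1 (50uM) fluorescence at Ex340nm/Em540nm, read immediately and after 20 min at room temperature. Enzyme, 20 nM in HEPES pH 7.5 buffer, saw compounds 15 min before adding 75uM H3(1-25) peptide and 70uM acetyl-CoA.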
# PLK1 PBD block = inhibitors of human PLK1 polo-box domain binding | P53350 | Plk1 PBD binding of FITC phosphopeptide, fluorescence polarization | Potency, µM, for the others: max response, negative = inhibition, most hits filed as inhibitors | hit rate 2.8% among 360,000 | AID 720504; also: potency is read from the fitted curve at half-maximal effect; series mostly up to about 57 µM; % is scaled to controls: 0 for no effect and ±100 for the full control effect; nearly all actives have a fitted effect of over 65% in size
# Target sequence (P53350 whole entry, looked up, the tested form may be a part): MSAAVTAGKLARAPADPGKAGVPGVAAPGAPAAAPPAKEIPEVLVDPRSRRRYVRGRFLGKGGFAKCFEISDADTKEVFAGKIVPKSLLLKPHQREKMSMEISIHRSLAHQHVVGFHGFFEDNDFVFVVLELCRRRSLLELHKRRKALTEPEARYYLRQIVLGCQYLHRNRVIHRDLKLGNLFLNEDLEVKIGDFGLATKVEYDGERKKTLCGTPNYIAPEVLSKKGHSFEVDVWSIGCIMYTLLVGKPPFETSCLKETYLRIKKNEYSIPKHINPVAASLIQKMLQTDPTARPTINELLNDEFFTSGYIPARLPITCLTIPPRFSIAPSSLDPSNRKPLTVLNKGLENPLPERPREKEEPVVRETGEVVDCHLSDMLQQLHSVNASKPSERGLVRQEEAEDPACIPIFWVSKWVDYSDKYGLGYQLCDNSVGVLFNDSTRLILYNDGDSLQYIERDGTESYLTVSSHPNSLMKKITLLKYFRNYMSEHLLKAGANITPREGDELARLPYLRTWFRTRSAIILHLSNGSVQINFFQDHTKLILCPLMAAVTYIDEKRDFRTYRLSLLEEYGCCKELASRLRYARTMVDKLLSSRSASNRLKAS
# PI5P4K alpha inh = PI5P4K alpha (human) kinase inhibition; P48426; PI5P4Kalpha enzyme, ADP-Glo luminescence, 60 min; stronger effect = lower value; max response, %; hit rate 1.2% among 330,000; AID 652105; active = max response of -50% or lower; inconclusive = between -30% and -50%; inactive = -30% or higher; also: value at the top dose of about 77 µM; % is scaled to controls: 0 for no effect and ±100 for the full control effect
#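 Controls without substrate or without enzyme flank wells where PI5P4Kalpha converts substrate using 5 microM ATP (final). Incubation lasts 60 minutes at room temperature; ADP formed is read by ADP-Glo luminescence.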
# JMJD2A Tudor = blocks the human JMJD2A Tudor domain. O75164. AlphaScreen JMJD2A-Tudor / H3K4me3 peptide binding. hit rate 4.4% among 390,000. Potency, µM (top dose mostly 114 µM), for the others: at the highest dose activity change, negative = inhibition, hits mostly inhibitors; also: potency is read from the fitted curve at half-maximal effect; % is scaled to controls: 0 for no effect and ±100 for the full control effect; nearly all actives have a fitted effect of over 50% in size
# Numbers without * were called inactive; ? = inconclusive; · = no result shown; [ ] = remark or other dose. In the library only some 7% were active in any assay of this set; here they are far more common. Unless noted, calls follow the shape of the dose curve; as a rule, active = well fitted curve in the direction sought with a large enough effect; inconclusive = small, poorly fitted or top-dose-only effect, or another doubt; inactive = no such curve, though single readings can be large; an effect the other way counts as inactive or inconclusive.
SMILES,HP1b binding inh,BAZ2B block,KAT2A inh,PLK1 PBD block,PI5P4K alpha inh,JMJD2A Tudor
CC1CC(C)CN(C(=O)C2CCN(S(=O)(=O)N3CCC4(CC3)OCCO4)CC2)C1 (stereo unspecified),67%,-5%[57.1 µM],-5%,-7%,-10,-1%
Cc1ccc(NC(=O)CSC(C)c2nc3ccccc3c(=O)[nH]2)cc1 (stereo unspecified),18%,5%,-17%,-21%,-7,-7%
Cc1ccc(-c2nc(C#N)c(NCc3ccco3)o2)cc1,4%,-31%,-2%,-8%,10,4%
C[C@H](NC(=O)c1nc[nH]c1C(=O)NCCCCCN)C(=O)OC(C)(C)C,13%,50µM*,-4%,-1%,5,56µM*
CC(C)OCCOc1ccc2oc(-c3ccco3)cc(=O)c2c1,?,56µM*,-2%,-9%,?,?
Cc1ccc([C@@H]2C[C@H]3[C@@H](CN2S(=O)(=O)c2ccc(Cl)cc2)C(=O)C[C@@H](c2ccc(Cl)cc2)N3S(=O)(=O)c2ccccc2C)cc1,·,·,·,-27%,0,·
CC(C)CNC(=S)N1CCC(C(=O)c2ccc(Cl)cc2)CC1,·,·,·,-4%,-4,·
NS(=O)(=O)c1ccc(CNC(=O)c2cc(-c3ccccn3)nc3ccc(Cl)cc23)cc1,-10%,1%,-10%,-20%,-25,-21%
Cc1cc2c(cc1S(=O)(=O)N(C)C1CCCCC1)OCC(=O)N2,28%,2%,?,-4%,2,-10%
Cc1ccc(Cn2c(C(C)Nc3nc(-c4ccc(Cl)cc4)cs3)nc3cc(C(=O)NCCCO)ccc32)cc1 (stereo unspecified),6%,·,·,-9%,1,79µM*
COCCNC(=O)C[C@@H]1C[C@H]2c3cc(NC(=O)Nc4ccc(F)cc4)ccc3O[C@H]2[C@H](CO)O1,·,·,·,-9%,6,·
O=C(/C=C/c1ccco1)N(c1ccccn1)c1ccccn1,32µM*,22µM*,?,?,?,22µM*
CC(C)C(C(=O)O)N1C(=O)C2C3CCC(C3)C2C1=O (stereo unspecified),·,·,·,-4%,4,·
Cc1cc(C)[n+](C)n1CC(O)Cn1c2ccccc2c2ccccc21 (stereo unspecified),1%,-12%,-3%,-14%,-4,-9%[11.4 µM]
Clc1ccc(OCCCn2cncn2)cc1Cl,-54%,22µM*,-6%,-3%,8,8.9µM*
Cc1ccc(OCCN2CCN(CC(O)Cn3c4ccccc4c4ccccc43)CC2)cc1 (stereo unspecified),·,20µM*,-10%,·,·,·
COc1ccc(CN2CCN(C(=O)c3cccs3)CC2)cc1,?,56µM*,-3%,-3%,-1,1.3µM*
CCCCCOc1ccc(C(O)C(CN2CCOCC2)c2ccccc2)cc1 (stereo unspecified),28%,-2%,-13%,27µM*,1,?
COc1ccc(C(=O)N(C)c2ccccc2C(=O)NCCc2ccccc2)cc1,27%,-10%,-3%,1%,1,-6%
CCCOc1ccc(S(=O)(=O)N2CCOCC2)cc1[N+](=O)[O-],-7%,-15%,-4%,0%,-6,89µM*
Cc1cccc(C2C3=C(Nc4[nH]n(-c5ccccc5)c(=O)c42)c2ccccc2C3=O)c1 (stereo unspecified),?,32µM*,-21%,?,?,35µM*
Cc1c(CCO)c(=O)n2c([nH]c3ccccc32)c1C#N,38%,-11%,-12%,5%,-3,-4%
Cc1cccc2c1c1ccc3c(c1n2C)C(=O)C=CC3=O,6.3µM*,5µM*,-19%,?,-73*,25µM*
Oc1ccc(Br)cc1C1C=C(c2ccc3c(c2)OCO3)NC(c2cccc(F)c2)N1 (stereo unspecified),6%,·,·,·,·,?
Cc1cccc(C(=O)Nc2onc(C)c2C#N)c1,0%,?,3%,0%,-18,89µM*
SMILES,HP1b binding inh,BAZ2B block,KAT2A inh,PLK1 PBD block,PI5P4K alpha inh,JMJD2A Tudor
N#Cc1nc(COc2ccccc2)oc1N1CCCCC1,?,?,-4%,-9%,0,?
CCOC(=O)c1cc(-c2ccccc2)n(CCC(=O)NC(C)CC)c1C (stereo unspecified),3%,-32%,-3%,1%,·,-19%
NC(=S)N/N=C1\CC(c2ccc3c(c2)OCCCO3)Oc2ccc(F)cc21 (stereo unspecified),-22%,25µM*,-8%,-1%,0,?
COc1cc(C(=O)O)nc(OC)n1,-6%,71µM*,-3%,?,-16,2.8µM*
Cc1nc(C)c(C(=O)NNS(=O)(=O)c2ccc([N+](=O)[O-])cc2)s1,6%,-3%,0%,-6%,4,2µM*
C[C@H](O)[C@@H]1C(=O)N2CCc3ccc(-c4ccccc4)cc3[C@@H]2C[C@@H]1N(C)C(=O)c1ccco1,·,·,·,-22%,-14,·
CC(=O)C1=C(c2ccccc2)NC(=O)NC1c1ccc(O)c(O)c1 (stereo unspecified),-17%,?,-4%,-3%,-14,13µM*
CCOC(=O)c1c(C)[nH]c(C(=O)/C(C#N)=C/c2ccc(OC)c(OC)c2)c1C,9%,?,-5%,17µM*,-4,-28%
COc1cc(C(c2sc3nc(C)nn3c2O)N2CCC3(CC2)OCCO3)cc(OC)c1OC (stereo unspecified),?,-19%,-8%,3µM*,-50*,?
CC[C@H](C)[C@H]1CNC(=S)N1CC1CCN(CCCCc2ccccc2)CC1,34%,·,·,-4%,1,-11%
O=C(CCC1CCCC1)Nc1ccccc1-c1ccccc1,112%,23%,-2%,-10%,7,67%
CC(=O)N1CCCc2cc(S(=O)(=O)N3CCC(C(=O)NCc4ccccc4)CC3)ccc21,21%[57 µM],3%,-7%,·,·,-5%
Cc1ccsc1/C=N/N1CCN(Cc2ccccc2)CC1,?,?,-6%,21µM*,-13,56µM*
CCCc1cc(=O)[nH]c(SCCN2C(=O)c3ccccc3C2=O)n1,32%,-9%,-3%,3%,5,5%
CCOc1ccccc1NC(=O)Cn1nnc2sc(-c3ccccc3)cc2c1=O,21%,-15%,-16%,·,·,-29%
CNC(=S)NNC(=O)COc1ccccc1C,38%,-35%,4%,-12%,·,20µM*
CC(=O)Nc1ccc(-c2csc(NC(=O)c3ccc(C)o3)n2)cc1,17%,-34%,-7%[0.501 µM],-9%,-19,-13%
Cc1cccc(N2CCN(C(=O)CN3C(=O)COc4ccc(S(=O)(=O)N5CCOCC5)cc43)CC2)c1C,30%,-36%,0%,·,·,-17%

# High-throughput results deposited in PubChem BioAssay by National Center for Advancing Translational Sciences (NCATS).
